ChEMBL document CHEMBL3988442, “University of Dundee, Small-Polar-MMV Screening Library” (2021)
Out of some 48,000 compounds screened, about 13,000 (27%) showed an effect of 50% or more. The list shows a part of the results.

Test system: Wolbachia pipientis
Assay: Anti-Wolbachia Cell-Based Screen
Format: functional
Design: scale not given: in the data most compounds retested in dose-response had high values
Details: 5 µM

| SMILES | Percent Effect |
| --- | --- |
| CCc1nsc(N2CCN(CC(=O)NCc3cccnc3)CC2)n1 | 5.46% |
| CCn1nnc2c1CCN(S(C)(=O)=O)C2COCc1ccccc1 (stereo not given) | -2.948% |
| O=C(C[C@@H]1COC[C@H]2CN(CC3CCOCC3)C[C@@H]12)N1CCCCO1.O=C(O)C(F)(F)F | -14.45% |
| O=C(O)C(F)(F)F.O=C1CC[C@H]2[C@H](CCN2C(=O)C2CCOCC2)N1Cc1ccncc1 | 25.13% |
| CNS(=O)(=O)c1ccc(CN2CCCN(Cc3ccncc3)CC2)cc1 | 21.96% |
| CO[C@H]1CN(Cc2ccccc2F)C[C@@]12CCCO2 | 78.59% |
| CN(CC1CCN(c2ccccc2)C1)c1ccc(Cn2ccnc2)cn1 (stereo not given) | -14.61% |
| COc1cccc(OCC(=O)NS(=O)(=O)c2ccc(C)s2)c1 | 7.75% |
| CNC(=O)C1CN(c2ncccn2)CCN1Cc1ccccc1 (stereo not given) | 91.24% |
| Cc1ccccc1S(=O)(=O)N1CCc2c(ncnc2N(C)C)C1 | -0.5839% |
| Cc1nnn2c1COCC(CNC(=O)c1cnoc1C)C2 (stereo not given) | -0.1551% |
| COc1ccnc(NC(=O)c2cnccn2)c1 | 0.1681% |
| CC(C)NC(=O)NCCCc1cccc(F)c1 | -3.402% |
| CC(C)CNC(=O)N1CC[C@@H]2CN(Cc3cccnc3)S(=O)(=O)[C@@H]2CC1.O=C(O)C(F)(F)F | 96.93% |
| Cc1cnn(C2CCCN(C(=O)CCCc3ccccn3)C2)c1 (stereo not given) | 102.3% |
| CCN(CC)C(=O)CNC(=O)c1c[nH]c2ccc(OC)cc12 | -4.616% |
| CN1CCCC(CCCc2cccnc2)(C(N)=O)C1 (stereo not given) | 112% |
| CCS(=O)(=O)N1CCOC2(CCCN(c3ccccn3)C2)C1.O=C(O)C(F)(F)F (stereo not given) | -10.79% |
| O=C(CCn1cccn1)N1CCN(CC(F)F)CC1 | 6.604% |
| Cc1cccc(C(=O)N2CCN(CCOC(C)C)CC2)n1 | 2.598% |
| CCN(CC)C(=O)C1CCCN(c2ncnc3oc(C)nc23)C1 (stereo not given) | 73.24% |
| c1cnnc(N2CCCC2CNCc2cc[nH]n2)c1 (stereo not given) | 6.061% |
| COCCN(C)c1ccc(NCc2cccnc2)nc1 | -2.901% |
| Cc1cnn(CC(C)NCc2nc(-c3ccco3)no2)c1 (stereo not given) | 2.799% |

| SMILES | Percent Effect |
| --- | --- |
| CC(C)C1COC2(CCN(Cc3ccco3)CC2)C1.O=C(O)C(F)(F)F (stereo not given) | 8.563% |
| NC(=O)C(NC(=O)COCCc1ccccc1)c1ccccc1F (stereo not given) | -15.69% |
| Cc1ccc(C(=O)N2C[C@H](OCc3cccnc3)[C@H]3COC[C@H]32)cn1 | 93.92% |
| CC(NC(=O)CCCc1ccc(Cl)cc1)c1n[nH]c(=O)[nH]1 (stereo not given) | 26.11% |
| C[C@@H]1CN(C(=O)C2CCOCC2)C[C@]12CCN(c1cccnc1)C2=O.O=C(O)C(F)(F)F | -10.36% |
| COCCN1CCC(CN(CC2CCCO2)C(=O)Cn2cccn2)CC1 (stereo not given) | 105.2% |
| Cc1cc(C)n(C2CCCN(C(=O)c3cc(C4CC4)on3)C2)n1 (stereo not given) | 8.092% |
| COc1ncc(-c2nccn2CCN(C)C)cn1 | -13.85% |
| CNC(=O)c1cc2c(nc1NCC1CC1)CCNCC2 | 13.18% |
| O=C(O)C(F)(F)F.O=C(O)C(F)(F)F.c1cn2c(n1)CN(CC1CC1)CC(CN1CCOCC1)C2 (stereo not given) | 13.29% |
| Cn1ncc2c(NCC3CCS(=O)(=O)C3)nc(-c3ccncc3)nc21 (stereo not given) | 10.96% |
| CC(C)C(C)n1nccc1NC(=O)Cn1cnc2ccccc21 (stereo not given) | 92.25% |
| CCOc1ccc(CC(CNC(=O)c2sccc2C)C(N)=O)cc1 (stereo not given) | 1.626% |
| CC1(C(=O)NCc2cccnc2Oc2ccc(F)cc2F)CCCNC1 (stereo not given) | -10.63% |
| O=C(c1cccs1)N1CCCC(c2cc(C(F)F)n3ncnc3n2)C1 (stereo not given) | 74.84% |
| CCN1C[C@H]2C3(CCN(S(C)(=O)=O)CC3)CC[C@@]2(C(=O)N(C)C)C1.O=C(O)C(F)(F)F | -24.55% |
| O=C(Nc1ccccc1)C1CN(CC2CC2)CC12CCOCC2.O=C(O)C(F)(F)F (stereo not given) | -9.303% |
| CN(Cc1ncnn1C1Cc2ccccc2C1)C1CCS(=O)(=O)C1 (stereo not given) | 124.4% |
| CN1C(=O)C(C)(C)COc2ccc(NS(=O)(=O)Cc3ccccc3)cc21 | 99.35% |
| CCCS(=O)(=O)N1CCO[C@H]2[C@@H](Oc3cccnc3)CC[C@@H]21.O=C(O)C(F)(F)F | 101.6% |
| Cc1cnn(CCC(=O)N2CCCC(c3noc(C)n3)C2)c1 (stereo not given) | 105% |
| CCn1ncc2c1C(COCC1CC1)CN(S(=O)(=O)N(C)C)C2.O=C(O)C(F)(F)F (stereo not given) | 4.655% |
| CNC(=O)c1cccc(NC(=O)NC(C)CCc2cccn2C)c1C (stereo not given) | -20.84% |
| COc1ccc(S(=O)(=O)NCCC(O)c2ccccc2)c(C)c1 (stereo not given) | 8.858% |

| SMILES | Percent Effect |
| --- | --- |
| O=C(c1ccc(Cl)cn1)N1CCC(COCc2ccccc2)C1 (stereo not given) | 7.677% |
| CC(C)CC(C#N)NC(=O)COC1CCCCC1 (stereo not given) | -4.996% |
| Cc1cc(C(=O)N2CCC(Nc3cccnc3)CC2)c(C)s1 | 98.75% |
| CC(C)c1nnc2n1CCN(C(=O)c1ccc3cc[nH]c3c1)C2 | -4.188% |
| CC(=O)NCCNC(=O)c1ccc(C)c(-n2cccc2)c1 | 112.1% |
| CNC(=O)CS(=O)(=O)Cc1coc(-c2ccc(OC)cc2)n1 | -17.74% |
| COc1cccn(C(C)C(=O)NC2CCCC2)c1=O (stereo not given) | 10.4% |
| Cl.c1cnc2c(c1)cc([C@H]1CCCO1)n2CCN1CCCCC1 | -14.33% |
| CC(=O)N1CCCC1c1cccc(C)c1C (stereo not given) | 2.963% |
| COc1cc(N2C[C@H]3CN(C(=O)c4cccnc4)C[C@H]3C2)ncn1.O=C(O)C(F)(F)F | -0.6433% |
| COCCNC(=O)c1sc2ccccc2c1C1CCC(CN)CC1.Cl (stereo not given) | 140.8% |
| CN(C)c1ncc(-c2cncnc2)c(C2CNCCO2)n1.Cl (stereo not given) | 130% |
| CN(Cc1nc2ccccc2c(=O)[nH]1)C[C@@H]1CCCN2CCCC[C@H]12 | -19.12% |
| O=C(c1cccnc1O)N1CCOC(Cc2cccc(C(F)(F)F)c2)C1 (stereo not given) | 16.06% |
| CC(=O)N1CCC(C)(c2cc(C(=O)NCC3CC3)nc(C)n2)CC1 | 107.8% |
| O=C(NCCS(=O)(=O)N1CCc2ccccc21)c1c(O)cc(F)cc1F | 11.09% |
| CC(C)(C)n1ncc(NCCc2ccccc2C(F)(F)F)c(Cl)c1=O | 139.1% |
| O=C(c1c[nH]c2ncccc12)N1CCC(COc2ccccc2)CC1 | -0.9312% |
| O=C1CCCc2cc(-c3csc(CCN4CCOC4=O)n3)ccc2N1 | 2.984% |
| CN(C)C(=O)NCc1cc2n(n1)CCCN(C[C@H]1[C@@H]3CNC[C@@H]31)C2 | -16.67% |
| Cn1ccnc1-c1cccc(NC(=O)NCC(=O)NC(C)(C)C)c1 | -2.22% |
| CS(=O)(=O)NC1CCCN(C(=O)NCc2cccc(F)c2)C1 (stereo not given) | 119.2% |
| O=C(CCc1ccc2c(c1)OCO2)Nc1cccnc1-n1cncn1 | 6.275% |
| N#Cc1ccc(C(=O)N2CCn3c(Cn4cccn4)cnc3C2)cc1.O=C(O)C(F)(F)F | -19.27% |

| SMILES | Percent Effect |
| --- | --- |
| COc1cccc(COC(C)C(=O)N(C)Cc2nnc3n2CCC3)c1 (stereo not given) | -2.392% |
| Cc1nc(CC(C)C)sc1C(=O)N1CCC1 | -0.1519% |
| CCCc1cc(C(=O)N(C)Cc2cccc3cnccc23)n(C)n1 | -5.635% |
| Cc1cnn(C2CN(CC(O)c3ccc(F)cc3)C2)c1 (stereo not given) | 3.544% |
| CCS(=O)(=O)N1CCc2ccc(NC(=O)NCCc3ccccc3)cc21 | 122.4% |
| Cn1cc(-c2nc(C3CCN(CC4CC4)CC3)cc3c2ncn3C)cn1 | -12.1% |
| Cc1csc(C2(NC(=O)NCCN3CCOCC3)CCC2)n1 | -15.32% |
| CN(C)C(=O)CCS(=O)(=O)Cc1cc(Cl)c2c(c1)OCO2 | 106.6% |
| Cc1cccc(C)c1OC1CN(Cc2cnc(N3CCOCC3)nc2)C1 | -7.257% |
| CCS(=O)(=O)N1CCC2(CC1)CN(CC1CCOC1)c1ccccc12.O=C(O)C(F)(F)F (stereo not given) | 101.7% |
| Cc1ccc(N2CCC3(CCN(C(N)=O)CC3)CC2)nn1 | 5.421% |
| CN(Cc1cnn(C)c1)S(=O)(=O)N1CCc2ccccc2C1 | 11.11% |
| CCc1noc(C(C)N2CCN(Cc3nnc(C4CC4)o3)CC2)n1 (stereo not given) | 4.733% |
| Cc1sc2ncnc(N3CCCC3Cn3cccn3)c2c1C (stereo not given) | 126.3% |
| CC(CNC(=O)Nc1cn[nH]c1)N1CCOCC1 (stereo not given) | 3.391% |
| COc1ccccc1OCCCN1C(=O)CCNC1=O | 100.1999% |
| CCc1nccn1CCCNC(=O)c1cnn(-c2ccccc2OC)c1 | 86.43% |
| CCc1nc2n(n1)CCCC2NC(=O)Nc1cc(OC)ccc1C (stereo not given) | 24.05% |
| CC(NC(=O)NCCCOc1ccccc1F)c1nncn1C (stereo not given) | 6.488% |
| Cc1cnn(-c2cccc(N3CCCCC3)n2)c1 | -2.755% |
| Cc1csc(CN(CC2CCCO2)C(=O)c2cccnc2C)n1 (stereo not given) | -5.515% |
| Cc1ncnc2c1CCN(C(=O)c1ccncc1)CC2.O=C(O)C(F)(F)F | -2.654% |
| OC(CN(Cc1ccccc1)Cc1ccncc1)c1cccs1 (stereo not given) | 13.62% |
